D2 ag-1: D2 dopamine receptor (human) agonism. 340,000 compounds, 0.53% hits. HEK293 T-REx D2 cells, calcium flux agonist mode. AID 485358. P14416. activation, % at 2 µM;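 active means activation over 3 SD above normal in the single-dose calcium agonist read, cut at about 30% in these data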; further: 0% is about no effect
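Agonism is scored from calcium flux in a force-coupled, inducible HEK293 cell line expressing D2, read kinetically for 180 s after compound addition against dopamine controls.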
D2 PAM-1: positive allosteric modulators of human D2 dopamine receptor | P14416 | HEK293 T-REx D2, calcium flux, EC20 dopamine potentiation | potentiation, % at 10 µM | 340,000 compounds, 0.34% hits;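 active means potentiation over 3 SD above the plate norm, cut at about 30% in these data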; further: 0% is about no effect
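Using a no-wash calcium dye in inducible, force-coupled HEK293 Trex cells expressing D2, we tracked fluorescence each second for 180 s after compound, then for 180 s after EC20 dopamine to detect augmented signalling.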
D2 PAM-2: positive allosteric modulators of human D2 dopamine receptor; potentiation, % (no concentration beside the values); P14416; DiscoveRx D2 beta-arrestin cells, luminescence, 90 min; 100% = 57 uM dopamine signal; AID 624464; 360,000 compounds, 0.23% hits; in the data active means potentiation above about 50%; inconclusive means mostly about 30% to 49%
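PathHunter D2 cells, attached overnight at 37 deg C, received compound in DMSO plus dopamine at EC20 (50 nM final) for 90 min at 37 deg C. Beta-arrestin recruitment was read as luminescence after 1 h with detection reagent at ambient temperature.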
D2 antagonist: antagonizes the human D2 dopamine receptor; P14416; HEK293 TREx D2 cells, calcium flux, dopamine EC80; inhibition, % at 10 µM; 340,000 compounds, 2% hits; AID 485344; in the data active means inhibition above about 30%; inactive means below that, where a call was filed; further: 0% is about no effect
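HEK293 T-REx D2 cells, tet-induced, calcium dye no-wash. Cpd pintool add, 180 s kinetic, then EC80 DA, 180 s kinetic. Ca flux read.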
D2 ag-2: agonists of human D2 dopamine receptor (beta-arrestin) | DiscoveRx PathHunter D2 beta-arrestin, luminescence, 90 min; 100% = 57 uM dopamine signal | activation, % (test concentration not listed) | 360,000 compounds, 0.084% hits | AID 624465; in the data active means activation above about 40%; inconclusive means between about 15% and that limit
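Agonist mode: compounds alone added to overnight-plated D2 PathHunter cells for 90 min at 37 C, with 57 uM final dopamine (EC100) defining full response. Beta-arrestin recruitment detected by chemiluminescent reagent, read after 1 h at ambient temperature.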
D3 ag: D3 receptor agonism confirmed, beta-arrestin readout. shares compounds with D2 ag-1. AID 720506. 2,300 compounds, 4% hits. Potency, µM (doses to about 76.9 µM), inactives show top-dose activation, usual class: activators. DiscoveRx D3 beta-arrestin cells, luminescence, 90 min;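 further: potency means the concentration at half of the fitted maximal effect; 100% = dopamine control response; nearly all actives have a fitted effect of over 70% in size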
Target sequence (P35462 whole entry, looked up): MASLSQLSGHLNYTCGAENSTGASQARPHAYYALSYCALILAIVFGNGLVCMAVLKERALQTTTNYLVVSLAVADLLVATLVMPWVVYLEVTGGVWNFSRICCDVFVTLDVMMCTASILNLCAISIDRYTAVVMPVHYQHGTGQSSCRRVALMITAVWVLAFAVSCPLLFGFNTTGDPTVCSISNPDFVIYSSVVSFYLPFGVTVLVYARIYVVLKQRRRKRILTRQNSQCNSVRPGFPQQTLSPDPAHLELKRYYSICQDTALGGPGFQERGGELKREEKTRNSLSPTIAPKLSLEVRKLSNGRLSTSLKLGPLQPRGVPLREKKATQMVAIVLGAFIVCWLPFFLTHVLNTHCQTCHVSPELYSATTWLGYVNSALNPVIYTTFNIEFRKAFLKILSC
D2 ag-3: activates human D2 dopamine receptor in D3 counterscreen; shares compounds with D2 ag-1; DiscoveRx PathHunter D2 beta-arrestin, luminescence, 90 min; response scale: percent relative to full dopamine signal; Potency, µM (series often up to 76.9 µM), for inactives: at the top dose activation, most hits filed as activators; 2,300 compounds, 5.9% hits; AID 720507; further: potency means the concentration at half of the fitted maximal effect; % of control where 0% means no effect; nearly all actives have a fitted effect of over 70% in size
* marks the source's active call; other numbers are inactive results; ? = inconclusive; · = no result shown. Only some compounds are listed: those with a hit (about 2.4% of all), similar ones and a draw of the others. Unless noted, the call rests on the fitted dose curve; in most records, active means well fitted activation curve with a large enough effect; inconclusive means small, poorly fitted or top-dose-only effect; inactive means flat fitted curve, though single readings scatter.

SMILES | D2 ag-1 | D2 PAM-1 | D2 PAM-2 | D2 antagonist | D2 ag-2 | D3 ag | D2 ag-3
COc1ccc(CN2CCN(c3ncccn3)CC2)c(C)c1C | 87.6* | -29.5 | 5.2 | 93.4* | 47.1* | ? | 2.24µM*
c1ccc(Cc2noc(CN3CCN(CCOc4ccccc4)CC3)n2)cc1 | 62.9* | -24.7 | -6.4 | 55.5* | 1.7 | ? | 20.6%
C=CCn1c(-c2cc(OC)cc(OC)c2)n[nH]c1=S | 0.4 | 3.3 | -4.5 | -17.1 | 1.2 | · | ·
O=C(NCCCN1CCN(c2ccccc2F)CC1)C1CCN(S(=O)(=O)c2cccs2)CC1 | 70.2* | -17.8 | 18.3 | 74.7* | ? | ? | 10µM*
OC(CNCC1COc2ccccc2O1)COc1ccccc1F (centres undefined) | 78.3* | -36.4 | -16.2 | 95.6* | 0.4 | 16.5% | 10.0%
CC(C)c1nn2c(=O)cc(COC(=O)c3ccccc3NC(=O)c3cccs3)nc2s1 | · | -2.5 | · | · | · | · | ·
Cc1ccc(S(=O)(=O)NC(=O)NC2=NC(C)(C)N(c3ccc(Cl)c(Cl)c3)C(N)=N2)cc1 | · | · | -6.4 | · | 0.6 | · | ·
O=C(O)c1cc(N/N=C/c2cccs2)ccc1Cl | 0.3 | -0.7 | · | 6.1 | · | · | ·
CCOc1ccc(C(=O)c2cn(CC(=O)Nc3ccc(F)cc3)c3cc4c(cc3c2=O)OCCO4)cc1 | -1.0 | 10.6 | · | · | · | · | ·
Cc1ccc(-c2nnc(Sc3nc4ccccc4o3)c3ccccc23)cc1 | 1.1 | 8.7 | -5.6 | 15.1 | -1.3 | · | ·
COc1cccc(CCNc2ncnc3c2nnn3C)c1 | 0.5 | 15.6 | · | · | · | · | ·
CCC(=O)N1CCC1(C)C(=O)Nc1ccc(OC)c(OC)c1 (centres undefined) | · | · | 0.0 | · | 0.5 | · | ·
COc1ccccc1NCC(O)COc1ccc(C(C)(C)C)cc1 (centres undefined) | -0.1 | -0.1 | 0.6 | 7.3 | 4.3 | · | ·
CCN1CCc2c(sc(NC(=O)Cc3ccccc3)c2C(N)=O)C1 | -0.2 | -23.0 | -14.9 | 8.2 | -6.1 | · | ·
O=C(CN1CCN(c2ccccc2F)CC1)c1ccc2cc[nH]c2c1 | 27.9 | -24.7 | -14.0 | 29.1 | -4.0 | 8.8% | 11.8%
O=C(Nc1cccc(S(=O)(=O)N2CCCCC2)c1)c1ccc(OCC2CCCO2)cc1 (centres undefined) | 0.4 | -1.9 | -1.9 | -1.5 | -2.9 | · | ·
O=C(c1cc2ccccc2o1)N1CC=C(c2ccccc2)CC1 | 58.5* | -15.7 | -11.5 | 46.1* | -20.3 | 12.1% | 6.9%
CCc1nnc(NC(=O)c2ccc3c(=O)n4c(nc3c2)CCCCC4)s1 | 5.8 | 1.0 | 2.3 | -3.8 | -0.6 | -10.1% | -3.8%
COc1ccc(-c2nn(CC(=O)Nc3ccc(Cl)c(Cl)c3)c(=O)c3ccccc23)cc1 | 53.6* | 5.8 | -1.4 | 29.4 | -3.8 | -7.8% | -3.6%
Cc1ccc(CNCC2CCCO2)o1 (centres undefined) | -0.6 | -4.1 | 0.0 | 9.3 | -1.6 | · | ·
CC[n+]1c(/C=C/C=C/N(C(C)=O)c2ccccc2)sc2cc(OC)ccc21 | 72.6* | -14.4 | -30.4 | 14.6 | 12.4 | 21.1% | ?
CC(C)(C)C(=O)OCc1cc(=O)n2nc(C3CCCCC3)sc2n1 | 0.6 | -4.1 | · | · | · | · | ·
Cc1cc(C(=O)O[C@H]2[C@H](C)NS(=O)(=O)[C@H]3C[C@@H]4C=C[C@]23O4)cc([N+](=O)[O-])c1 | 0.1 | 0.8 | -11.0 | -10.8 | -3.3 | · | ·
CC1(CC(=O)N/N=C/c2ccc(OCc3ccc(Cl)cc3Cl)cc2)OCCCO1 | -0.1 | -4.5 | 1.5 | 14.7 | 3.0 | · | ·

Source: PubChem
